Source: PubChem BioAssay (Sanford-Burnham Center for Chemical Genomics)
SENP7 inh: inhibitors of human SENP7 protease | recombinant SENP7, Z-RLRGG-aminoluciferin luminescence, 40 min | 330,000 tested, 1.5% active | inhibition, % at 5 µM | Q9BQF6;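 active = inhibition above about 50% at the single test dose, limit read from the data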;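 also: plate controls were DMSO with enzyme for no effect and no enzyme buffer wells for full effect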
Target sequence (Q9BQF6 706-1050 limits assumed): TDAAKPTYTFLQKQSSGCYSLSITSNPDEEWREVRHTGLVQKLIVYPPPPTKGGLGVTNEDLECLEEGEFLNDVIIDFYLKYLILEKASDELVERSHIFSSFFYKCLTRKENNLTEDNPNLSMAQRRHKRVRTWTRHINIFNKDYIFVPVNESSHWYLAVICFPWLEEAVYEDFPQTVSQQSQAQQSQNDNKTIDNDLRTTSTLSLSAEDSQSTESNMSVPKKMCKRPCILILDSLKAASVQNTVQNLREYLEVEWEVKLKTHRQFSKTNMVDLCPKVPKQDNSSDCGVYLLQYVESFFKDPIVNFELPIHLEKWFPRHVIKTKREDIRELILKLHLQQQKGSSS
SENP8 block-1: SENP8 protease inhibition; 330,000 tested, 1.2% active; Q96LD8; purified SENP8, Z-RLRGG-aminoluciferin cleavage, luminescence; AID 2540; inhibition, % at 10 µM; in the data active = inhibition above about 50%
SENP8 block-2: inhibitors of human SENP8 protease | Q96LD8 | recombinant SENP8, Nedd8 substrate fluorescence | inhibition, % at 20 µM | 360,000 tested, 0.64% active; in the data active = inhibition mostly above about 40%, no sharp cut-off; inactive = mostly below about 27%
SENP6 block: blocks the human protease SENP6 | Q9GZR1 | Recombinant SENP6 catalytic domain, aminoluciferin luminescence | inhibition, % at 10 µM | 330,000 tested, 1.8% active | AID 2599;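 active = inhibition above about 50% at the single tested dose, limit read from the data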;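 also: plate controls were DMSO wells with enzyme for no effect and DMSO wells lacking enzyme for full effect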
C8 TRAIL sens: caspase-8 TRAIL sensitization; NB7+C8 cells + TRAIL, ATPlite viability luminescence; inhibition (viability loss, TRAIL sensitization), % at 10 µM; 360,000 tested, 1% active;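 active = compounds causing at least 50% loss of cell viability in the single-dose screen, relative to plate controls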
PPC-1+TRAIL kill: PPC-1 cancer cell killing with TRAIL present | PPC-1 cells + TRAIL, ATPLite viability luminescence | cell killing (% activity), % at 4 µM or 5 µM | 220,000 tested, 0.41% active | AID 1443;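 active = cell killing above 50% in the first pass at 4 µM, then a duplicate retest at 5 µM averaging 50% or more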;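 also: plate controls were cells with TRAIL plus DMSO for no effect and medium-only wells lacking cells for full effect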
SENP8 conf: human SENP8 inhibition, confirmed. shares compounds with SENP7 inh. Recombinant SENP8, Z-RLRGG-aminoluciferin luminescence, 60 min. inhibition, % at 12.5 µM. 6,200 tested, 40% active;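 active = mean inhibition across replicates above about 50%, limit read from the data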
SENP6 conf: human SENP6 inhibition, confirmed | shares compounds with SENP7 inh | recombinant SENP6, Z-RLRGG-aminoluciferin luminescence | inhibition, % at 12.5 µM | 6,200 tested, 58% active
SENP7 conf: confirmation of human SENP7 protease inhibitors | shares compounds with SENP7 inh | recombinant SENP7, Z-RLRGG-aminoluciferin luminescence, 40 min | inhibition, % at 12.5 µM | 6,200 tested, 69% active
Casp3 select: caspase-3 inhibition (SENP selectivity assay) | shares compounds with SENP7 inh | purified caspase-3, Z-DEVD-aminoluciferin luminescence, 60 min | inhibition, % at 12.5 µM | 6,200 tested, 60% active | AID 488918;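 active = mean inhibition above about 50%, limit read from the data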;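 also: plate controls were enzyme with DMSO for no effect and wells without caspase-3 for full effect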
Luc interf: interferes with luciferase luminescence in SENP counter-screen; inhibition, % at 12.5 µM; 6,200 tested, 39% active; shares compounds with SENP7 inh; Pre-incubated SENP8/Z-RLRGG-aminoluciferin, luciferase luminescence interference; AID 488919;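 active = mean inhibition above about 50% when retested at one dose, limit read from the data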;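 also: plate controls were DMSO wells with completed reaction for no effect and substrate without enzyme for full effect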
* marks the source's active call; other numbers are inactive results; i = inactive; / = no result given. The list is not random: actives were taken first. Their share in the collection is about 3%.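 The calls were made as follows, unless noted: active = mean inhibition above about 50% in the one-dose retest (limit read from the data); inactive = the rest.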

SMILES	SENP7 inh	SENP8 block-1	SENP8 block-2	SENP6 block	C8 TRAIL sens	PPC-1+TRAIL kill	SENP8 conf	SENP6 conf	SENP7 conf	Casp3 select	Luc interf
COc1cccc(/C=C2\CCC(C3CCCC3)C2=O)c1 (centres undefined)	21	40	12	50*	6	/	48	48	66*	34	26
CCc1ccc(OCc2nc(-c3ccccn3)no2)c(Br)c1	91*	90*	-2	93*	55*	20	95*	96*	101*	87*	79*
CCn1c(CSc2nc3ccccc3n2C)nc2ccccc21	9	-4	-7	-32	-7	7	/	/	/	/	/
Cc1cc(NC(=O)c2noc3c2CCc2ccccc2-3)no1	-2	-28	8	-29	14	1	/	/	/	/	/
COc1ccc(C(=O)Nc2cc(Cl)ccc2OC(=O)c2ccc(OC)cc2)cc1	55*	33	4	57*	37	28	11	12	35	54*	16
O=c1c2ccccc2nc(SCc2ccccc2)n1CC1CCCO1 (centres undefined)	-2	-2	22	-15	-6	-7	/	/	/	/	/
Cc1ccc(C(=O)O/N=C(\N)c2ccccn2)c(C)c1	102*	95*	5	99*	94*	/	100*	101*	104*	99*	99*
CCCCN1CC2([N+](=O)[O-])C=CC(=O)C([N+](=O)[O-])(C1)C2CC(=O)c1ccccc1 (centres undefined)	-1	-8	8	88*	18	16	4	-1	2	4	3
O=C(O)C(CCc1ccccc1)N1C(=O)c2ccccc2C1=O (centres undefined)	/	/	12	/	-9	/	/	/	/	/	/
Cc1ccc2c(c1)c(=O)c1c3n2CCN(C(=O)CCl)C3CC1 (centres undefined)	31	27	-179	50*	3	8	24	60*	17	5	-4
CC(C)CNS(=O)(=O)c1cc(C(=O)OCC(=O)c2ccc3c(c2)OCCO3)c(Cl)cc1Cl	-2	3	11	-17	-5	19	/	/	/	/	/
O=C(Oc1c(CN2CCOCC2)cc(Cl)c2cccnc12)c1ccccc1	4	1	6	-1	37	/	/	/	/	/	/
CCC(C)NC(=O)C1(O)c2ccccc2NC(=O)N1c1ccc(C)c(C)c1 (centres undefined)	1	4	3	-2	-3	/	/	/	/	/	/
COc1ccccc1/C=C/c1nc(C#N)c(N(C)C)o1	30	46	i	57*	-3	/	20	57*	42	53*	10
COc1cccc(NC(=O)Nc2ccc3c(c2)CCC3)c1	67*	52*	4	58*	20	/	1	14	83*	/	31
CCc1ccc(NC(=O)Nc2cccs2)cc1	47	57*	9	78*	54*	1	2	56*	89*	53*	8
O=C(N/N=C/c1c(Cl)cccc1Cl)c1n[nH]c2c1CCCC2	71*	68*	13	28	18	11	13	72*	92*	80*	7
C/C(=N\Nc1ccc(S(=O)(=O)Nc2ccc(Cl)cc2)cc1[N+](=O)[O-])c1ccc(N2CCOCC2)cc1	8	-2	31	-6	-7	8	/	/	/	/	/
O=C(CC1NC(=O)NC1=O)Nc1ccccc1 (centres undefined)	10	4	22	2	-15	36	/	/	/	/	/
O=c1nccc(Nc2ccccc2)[nH]1	-2	-1	17	7	2	-6	/	/	/	/	/
CCN1CCN(c2ccc(NC(=O)c3cccc(OCc4ccccc4)c3)cc2)CC1	24	16	7	56*	7	23	0	-3	8	9	4
